Assay results from PubChem BioAssay AID651718 (The Scripps Research Institute Molecular Screening Center, 2012).
Screen size: about 360,000 compounds; about 2,700 (0.75%) were called active. The list comes from a sample in which actives are over-represented; it also holds similar structures and randomly drawn compounds. Values without a mark were called inactive. Cut-off read from the data, not from the text of the source: active = inhibition above about 4.5%; inactive = the rest.

Each compound was assayed on Methionine sulfoxide reductase A (Bos taurus) (assay: bovine MsrA enzyme inhibitors, primary screen, biochemical, absorbance, HTS (AID 651718;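 note: 0% = vehicle wells with enzyme and 100% = reference inhibitor wells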)). Conditions: purified bovine MsrA, absorbance read-out; at 15.5 µM; stronger effect = higher value.

| SMILES | inhibition |
| --- | --- |
| Cc1cc(N2CCNC[C@@H]2C)ccc1N1CC[C@H](O)C1 | 0% |
| CCC(C)NC1(c2ccccc2)CCCCC1 (stereo not given) | -0.91% |
| Brc1ccc2c(c1)CNCc1cnnn1-2 | -0.08% |
| CCCCC(=O)N/N=C/c1c(O)n(CC)c(=S)n(CC)c1=O | 5.43% (active) |
| COC1C(O)C(C)OC(OC2CCC3(C=O)C(CCC4C3CCC3(C)C(C5=CC(=O)OC5)CCC43O)C2)C1O (stereo not given) | 0.09% |
| Cc1ccc(CN2CCCC(C(=O)c3ccc4c(c3)OCO4)C2)cc1C (stereo not given) | 0.84% |
| COc1cccc(CN2CCCC(C(=O)c3ccccc3SC)C2)c1O (stereo not given) | 1.68% |
| CCN(CC)C(=O)[C@@H]1C=C2c3cccc4[nH]c(Br)c(c34)C[C@H]2N(C)C1 | 0% |
| COc1ccc2c(c1)[C@@]13CCCCC1[C@@H](C2)NCC3 (stereo not given in full) | 0.27% |
| CS(=O)(=O)N1CCC2CCNC2C1 (stereo not given) | 0.9% |
| O=S(=O)(c1ccccc1)N1CCC2CCNC2C1 (stereo not given) | -0.74% |
| Clc1ccc([C@@H]2CC3CCC2N3)cn1 (stereo not given in full) | -0.82% |
| CCOc1ccc(-c2cc(C)[n+](CCN(CC)CC)c(-c3ccc(OCC)cc3)c2)cc1 | 5.24% (active) |
| COc1cc(OC)cc(C(=O)NCCN2CCC3(CC2)C(=O)NCN3c2ccccc2)c1 | 0% |
| COc1ccc(C(=O)C2CCCN(Cc3ccc(C)s3)C2)cc1OC (stereo not given) | 4.73% (active) |
